# Screens deposited in PubChem by several laboratories.
# PP1 counter: PP1-alpha phosphatase inhibitors, primary screen, counter-screen for PP5 inhibitor project, biochemical, fluorescence, OMFP substrate, single point; 320,000 tested, 0.9% active; AID 2235, 2010; inhibition, % at 6.7 µM; Serine/threonine-protein phosphatase PP1-alpha catalytic subunit (Homo sapiens), P62136; purified PP1alpha;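 active = inhibition above the mean inhibition of all tested compounds plus 3 SD, computed separately for each screening campaign, cut at about 15% in these data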
# Target sequence (P62136 whole entry, looked up): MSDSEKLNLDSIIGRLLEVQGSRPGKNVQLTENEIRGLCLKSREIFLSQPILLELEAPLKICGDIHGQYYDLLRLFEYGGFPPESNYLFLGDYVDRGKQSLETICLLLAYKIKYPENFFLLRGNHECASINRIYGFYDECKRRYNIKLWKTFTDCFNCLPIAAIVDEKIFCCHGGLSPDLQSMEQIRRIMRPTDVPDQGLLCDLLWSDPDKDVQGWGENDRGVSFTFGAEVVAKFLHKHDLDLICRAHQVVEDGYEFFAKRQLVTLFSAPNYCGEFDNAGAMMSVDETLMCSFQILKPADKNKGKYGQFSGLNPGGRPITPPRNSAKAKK
# Rpn11 inh: Rpn11 (PSMD14) deubiquitinase inhibitors, primary screen, biochemical, fluorescence polarization, uHTS. 26S proteasome non-ATPase regulatory subunit 14 (Homo sapiens), O00487. human 26S proteasome, Ub4-pepOG fluorescence polarization; 20S core pre-blocked with epoxomicin. inhibition, % at 20 µM. 360,000 tested, 0.59% active. AID 588493, 2011;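 active = inhibition at 20 µM, scaled to each plate's controls, above about 33%, limit read from the data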
# NadD block: inhibitors of S. aureus NadD, primary screen, biochemical, colorimetric, uHTS; purified NadD enzyme, colorimetric absorbance read-out; 360,000 tested, 0.78% active; inhibition, % at 20 µM; AID 602399, 2012; in the data active = inhibition above about 26%
# PP5 inh: PP5 phosphatase inhibitors, primary screen, biochemical, fluorescence. Serine/threonine-protein phosphatase 5 (Homo sapiens), P53041. purified PP5c, OMFP substrate fluorescence. inhibition, % at 6.7 µM. 320,000 tested, 0.18% active. AID 1987, 2009;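 active = inhibition above the campaign's mean inhibition across all tested compounds plus 3 SD, cut at about 9.5% in these data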
# PREPL inh: PREPL enzyme inhibitors, primary screen, biochemical, fluorescence polarization; recombinant PREPL, fluorescence polarization activity-based probe; inhibition, % at 5.96 µM; 320,000 tested, 0.68% active; AID 2751, 2010; in the data active = inhibition above about 43%
# Numbers stand for hits; n = inactive; x = no result shown. Shown are actives, neighbours in structure and some others; about 2.4% of the full set was active somewhere.
SMILES,PP1 counter,Rpn11 inh,NadD block,PP5 inh,PREPL inh
O=C(c1ccc(COc2ccc(Cl)cc2Cl)o1)N1CCCC1,x,n,n,x,x
CC1(C)Cc2c(c(N3CCCC3)nc3sc4c(N5CCN(CCO)CC5)ncnc4c23)CO1,n,n,n,n,48
Clc1cccc2sc(N3CCCC3)nc12,n,n,n,n,n
COc1ccc(N=C2S/C(=C\c3ccc(OC(C)C(=O)O)c(OC)c3)C(=O)N2CCc2c[nH]c3ccccc23)cc1 (centres undefined),x,n,n,x,x
CC(=O)NC(c1ccc(F)c(F)c1)c1nc(-c2cc3ccccc3o2)cs1 (centres undefined),x,n,n,x,x
CCOC(=O)c1c(NC(=O)Cn2cnc3scc(-c4ccc(C)cc4)c3c2=O)sc(C)c1C,16,n,n,n,n
CN(C)CCCNS(=O)(=O)c1ccc(N2CCC(c3ccc(Cl)cc3)=N2)cc1,n,x,x,n,70
Cc1c2cc(O)c(=O)cc-2oc2cc(O)c(O)cc12,33,n,52,n,60
O=c1[nH]c(/C=C/c2cccc([N+](=O)[O-])c2)c([N+](=O)[O-])c(=O)[nH]1,n,n,n,n,n
CCOC(=O)N1CCN(CC(O)COc2ccc(OC)cc2C(C)(C)C)CC1 (centres undefined),n,n,n,n,n
CC(C)(O)P(C)(=O)c1ccccc1 (centres undefined),n,n,n,n,n
CCCCC1=CC2=C(c3ccco3)C(=O)C(C)(OC(=O)c3ccc(OC)cc3)C(=O)C2=CN1CCCCO (centres undefined),n,n,n,n,n
COc1cc(C2C(C(=O)c3cc4ccccc4o3)=C(O)C(=O)N2c2cc(C)on2)cc(OC)c1OC (centres undefined),17,n,n,n,n
Cc1ccccc1-c1ccc(C(=O)NCc2ccccc2)o1,n,n,n,n,n
CCC(=O)NC(c1ccc(C)cc1)c1cc(Cl)c2cccnc2c1O (centres undefined),x,n,n,x,n
COC(=O)c1ccc(C2/C(=C(\O)c3ccc4c(c3)OCCO4)C(=O)C(=O)N2c2nnc(C)s2)cc1 (centres undefined),n,n,n,n,n
COc1cc(F)ccc1-c1cc(C(=O)Nc2cc(OC)c(OC)c(OC)c2)[nH]n1,x,n,n,x,x
Cc1ccc(/C(O)=C2/C(=O)C(=O)N(c3ccccn3)C2c2ccc([N+](=O)[O-])cc2)cc1 (centres undefined),16,n,n,n,n
Cc1cc(C)c(Nc2cc(S(=O)(=O)O)c(N)c3c2C(=O)c2ccccc2C3=O)c(C)c1,25,n,30,n,57
O=C(CSc1nnnn1-c1ccccc1)Nc1ncc(Cc2ccccc2Cl)s1,n,n,n,n,n
CC(C)(C)OC(=O)NCCCC[C@H](NC(=O)c1[nH]cnc1C(=O)N[C@@H](Cc1ccccc1)C(=O)OC(C)(C)C)C(=O)OC(C)(C)C,15,n,n,n,n
COc1ccccc1-c1cnc(C(O)c2cc(C)c(OC)c(C)c2)[nH]1 (centres undefined),x,n,n,x,x
COc1cccc2cc(C(=O)C3=C(O)C(=O)N(CCN4CCOCC4)C3c3cccc(Cl)c3)oc12 (centres undefined),23,n,n,n,n
Cc1cccc2c(N=Nc3ccc(S(=O)(=O)Nc4ccc(Cl)cc4)cc3[N+](=O)[O-])c(O)[nH]c12,n,n,33,n,n
CC(C)N(Cc1ccccc1)C(=O)COC(=O)C1CCN(S(=O)(=O)c2ccc3c(c2)OCCO3)CC1,16,n,n,n,n
SMILES,PP1 counter,Rpn11 inh,NadD block,PP5 inh,PREPL inh
CCN(CC(=O)Nc1cc(Cl)ccc1C)C(=O)c1ccc2c(c1)NC(=O)C(C)S2 (centres undefined),n,n,n,n,n
COCCN(C(=O)CSc1nc2ccccc2c(=O)n1CC(C)C)c1c(N)n(Cc2ccccc2)c(=O)[nH]c1=O,n,n,n,n,n
CCOC(=O)N1CCC(N2Cc3cccc(C(=O)Nc4ccc(OCC)cc4)c3C2=O)CC1,n,n,n,n,n
O=C(O)c1ccc(Cn2cc(/C=C\[N+](=O)[O-])c3ccccc32)o1,n,n,n,n,n
O=C(CCN1C(=O)/C(=C/C=C/c2ccccc2)SC1=S)Nc1nccs1,n,n,41,n,n
Cc1ccc(C)c(-c2cc(C(=O)Nc3sc(C)c(C)c3C(N)=O)c3ccccc3n2)c1,n,n,35,n,n
COc1cccc(C2C(C(=O)c3cc4cccc(OC)c4o3)=C(O)C(=O)N2c2cc(C)on2)c1OC (centres undefined),n,n,n,n,n
Cc1ccc2c(c1)[nH]c1c(N3CCN(Cc4ccccc4)CC3)ncnc12,n,n,n,n,55
Cc1coc2c1C(=O)C(=O)c1c-2ccc2c(C)cccc12,n,n,34,n,n
